Data from ChEMBL document CHEMBL3988442, “University of Dundee, Small-Polar-MMV Screening Library” (2021).

How the values were obtained:
[1] = target: T1, Aspartate--tRNA(Asp/Asn) ligase (Mycobacterium tuberculosis (strain ATCC 25618 / H37Rv)) (UniProt P9WFW3); assay: Assay for Asp RNA synthetase-1 from Mycobacterium tuberculosis; format: functional; design: scale not given: direction of the effect not stated beside the values; settings: 30 µM; note: in the data most compounds retested in dose-response had high values
T1 sequence (whole entry): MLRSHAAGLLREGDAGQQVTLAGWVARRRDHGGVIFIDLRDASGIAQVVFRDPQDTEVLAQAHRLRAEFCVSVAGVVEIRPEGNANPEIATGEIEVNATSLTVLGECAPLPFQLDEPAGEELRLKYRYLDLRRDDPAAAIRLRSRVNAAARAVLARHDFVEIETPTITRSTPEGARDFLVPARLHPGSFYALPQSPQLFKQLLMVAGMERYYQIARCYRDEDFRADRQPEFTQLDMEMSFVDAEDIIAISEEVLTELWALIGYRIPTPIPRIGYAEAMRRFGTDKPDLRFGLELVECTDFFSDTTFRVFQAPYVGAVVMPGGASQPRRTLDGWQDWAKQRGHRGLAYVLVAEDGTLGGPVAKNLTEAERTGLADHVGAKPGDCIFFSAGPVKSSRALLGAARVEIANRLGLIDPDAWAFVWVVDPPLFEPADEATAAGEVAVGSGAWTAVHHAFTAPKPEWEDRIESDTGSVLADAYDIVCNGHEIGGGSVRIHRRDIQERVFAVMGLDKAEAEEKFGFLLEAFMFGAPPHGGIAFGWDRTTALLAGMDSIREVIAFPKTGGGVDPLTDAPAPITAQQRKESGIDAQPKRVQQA

[2] = target: Shiga toxin 2 (Escherichia coli O157:H7) (UniProt P09385+P09386); assay: E. coli 0.157:H7 Shiga Toxin SOP - stx2 screening assay; format: functional; design: scale not given: direction of the effect not stated beside the values; settings: 30 µM

Row | SMILES | Percent Effect [1] [%] | Percent Effect [2] [%]
1 | Cc1cc(C)n(CC2CCCN2CC(=O)NC2CCOCC2)n1 (configuration not stated) | -3.04 | -26.7
2 | CN(Cc1cn2ccccc2c1C#N)C1CCCN(c2cccnn2)C1 (configuration not stated) | 0.694 | -75.3
3 | CNc1snc(C)c1C(=O)N1CCCC(n2nc(C)cc2C)C1 (configuration not stated) | -8.77 | -3.59
4 | COc1ccc(C2SC(C)=Nc3c2c(=O)[nH]n3C2CCCCC2)cc1O (configuration not stated) | 3.89 | -40
5 | O=C(COc1coc(CN2CCCCC2)cc1=O)Nc1ccccc1Cl | 0.319 | -4.27
6 | COc1cc(S(=O)(=O)N2CCCc3ccccc32)cc(C(=O)O)c1OC | 7.13 | -8.55
7 | O=C([C@H]1COC[C@H]2CN(Cc3ccco3)C[C@H]21)N1CCCO1 | 6.23 | -30.2
8 | COCC1c2nnn(CC3CC3)c2CCN1C(=O)c1ccnnc1 (configuration not stated) | -4.7 | -8.58
9 | Cc1ccsc1[C@@H]1CCN(C(=O)CCC(=O)N2CCCCCC2)C[C@H]1O | -0.418 | -23.3
10 | Cc1cnc(CN(C)C2CCN(CCn3cc(C#N)cn3)C2)o1 (configuration not stated) | 5.46 | 17.1
11 | CC(=O)c1cccc(NC(=O)COc2c(C)n(C)ccc2=O)c1 | 1.07 | -59.3
12 | CCn1ncc2c1CCCC2NCc1cccc2c1OCCO2 (configuration not stated) | -2.02 | -6.1
13 | CN(CC(=O)N1CCCC1Cn1cccn1)C1CC1 (configuration not stated) | -2.14 | 12.6
14 | Cc1nc(C)c(C(=O)NCCNC(=O)Cc2ccccc2)s1 | -1.6 | 11.1
15 | CC(C)c1n[nH]c(C2CN(C(=O)C3=COCC3)CCO2)n1 (configuration not stated) | -3.88 | 17.2
16 | CCCNC(=O)c1sc(Nc2ccc(Cl)cn2)nc1C | -4.04 | -46.7
17 | NC(=O)N1CCC2(CCN(Cc3cccc(F)c3)CC2)CC1 | -3.39 | -34.5
18 | CCn1cc(CN2CCCN(C(=O)CCCn3cncn3)CC2)cn1 | -4.34 | -21.5
19 | CC(C)c1nc(C2CCCN(C(=O)c3ccc4nccn4c3)C2)no1 (configuration not stated) | 4.61 | 29.2
20 | Cc1ccc(NC(=O)C2=CN=S=N2)cc1 | -2.07 | -19.2
21 | Cc1nc(CN(C)C(=O)Nc2cnn(CC3CCCO3)c2)cs1 (configuration not stated) | 2.17 | -5.02
22 | CC(=O)N1CCCN(C(=O)NCc2cc[nH]n2)CC1 | -1.74 | -9.44
23 | O=C(c1ccncc1)N1CCC(O)(Cn2ccc3ccncc32)CC1 | -0.194 | -14.9

Row | SMILES | Percent Effect [1] [%] | Percent Effect [2] [%]
24 | Cn1nccc1C1CCN(CC(O)c2cccc(F)c2)CC1 (configuration not stated) | -1.6 | -15.8
25 | Cc1ccc(CN(CCCn2ccnc2)Cc2c[nH]cn2)s1 | -4.18 | -13.7
26 | CNC(=O)c1cc2c(nc1N(C)C)CCN(S(=O)(=O)CC(C)C)CC2 | -0.801 | -2.65
27 | Cc1cccc(NS(=O)(=O)c2cc(C(=O)O)oc2C)c1Cl | -1.97 | 8.36
28 | CCOc1cc(CN(C)CCOC)ccc1OC(F)F | -3.33 | -67.7
29 | CC(C)c1n[nH]c(C2CN(Cc3nnc(C4CC4)o3)CCO2)n1 (configuration not stated) | -2.26 | 0.109
30 | COCCCNC(=O)NCc1ccc(C)cc1 | -3.8 | -59.7
31 | O=C1N(c2ccccc2)Cc2nc(=O)[nH]n21 | -0.29 | -29.1
32 | FC1(F)CCN(Cc2ccncc2)CC12CCN(Cc1ccccn1)C2 (configuration not stated) | 4.66 | -2.47
33 | Fc1ccc(-c2n[nH]cc2-c2ccnc(NCCN3CCCC3)n2)cc1 | 8.63 | -50.2
34 | CCc1nnc(CN(C)c2nc(C3CCCC3)nc3c2cnn3C)o1 | -4.57 | 13.2
35 | CCN(CC)C(=O)Cn1ccc2cc(NC(=O)C3CC3)ccc21 | -1.5 | -4.48
36 | CC(=O)NCC(=O)N1CC[C@H](OCC2CC2)[C@@H]1Cc1cccnc1 | 1.14 | 5.09
37 | O=C(Cc1ccc2c(c1)CCC2)NCCNc1ncccn1 | -1.71 | 7.96
38 | Cc1cccc(CN2CCC3(CCN(c4ccccn4)C3)C2=O)c1 (configuration not stated) | 0.319 | -2.5
39 | O=C(Nc1ccccc1F)N1CCN(Cc2noc(C3CC3)n2)CC1 | 1.99 | -11.6
40 | COc1ccc(NC(=O)CNc2cccc3c2CCCC3)c(OC)c1 | 1 | -28.6
41 | Cc1cccc(C(=O)N2C[C@@H](OCc3cccnc3)[C@H]3OCCC[C@@H]32)n1 | -2 | -30.7
42 | Cn1cc(C2COC3(CCN(C(=O)c4ccc(F)cc4)CC3)C2)cn1 (configuration not stated) | 0.474 | 4.34
43 | CCCNC(=O)c1sccc1N(C)S(=O)(=O)c1ccc(Cl)cc1 | 12.9 | -24.4
44 | Cc1noc2nc(C3CCN(Cc4ccncc4)CC3)cc(C(F)F)c12 | 5.43 | -67.8
45 | CN(C)[C@H]1CCCCN(C(=O)CCc2csc(N)n2)C1 | -1.18 | 3.47
46 | Cn1cc(-c2cnc(N3CCOCC3)nc2)cc1C(=O)N1CCOCC1 | -3.52 | -3.46
